# Compound activity as filed in PubChem.
# a7 integrin act: activators of alpha7 integrin expression for muscular dystrophy; alpha7betagal myoblasts, beta-gal FDG fluorescence, 48 h; Potency, µM (series often up to 38.3 µM), hits mostly activators; actives 0.064% (n = 350,000); AID 624291; also: nearly all actives have a fitted effect of over 60% in size
#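 alpha7betagal+/- myoblasts (passage 13, 250/well) treated 48 h at 37C with compounds at 1:260 dilution of DMSO stock. Lysed, then beta-galactosidase activity read as FDG fluorescence (ex 480/em 540) after 30 min, with pre-read for autofluorescence.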
# TCR act: activates T cell receptor signaling; 330,000 tested, under 10 active; AID 504894; primary human leukocytes, anti-CD3, IL-2 HTRF, 48 h; Potency, µM (highest dose often 9.22 µM), most hits filed as activators
#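 Activity was scored as IL-2 release from primary human leukocytes given only a TCR signal (a-CD3 beads) plus compound for 48 hr. Detection used a two-antibody HTRF format read at 665nm.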
# PKM2 activator: activators of human pyruvate kinase M2; P14618; purified PKM2, Kinase-Glo ATP luminescence, activation; response scale: 0% is enzyme alone, no compound; Potency, µM (series often up to 57.5 µM), actives largely listed as activators; actives 0.34% (n = 260,000); AID 1631; also: nearly all actives have a fitted effect of over 55% in size
#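 hPK-M2, >95% pure; 0.1 mM ADP / 0.5 mM PEP final; imidazole pH7.2 buffer w/ 7 mM MgCl2, 50 mM KCl; 1 h RT; Kinase-Glo lum. Intermediate enzyme activity for dual inhibitor/activator qHTS.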
# AT treatment: potential ataxia-telangiectasia treatments restoring KAP-1 phosphorylation; F2112 A-T fibroblasts, KAP-1 phosphorylation AlphaLISA; neocarzinostatin DNA damage 30 min before lysis; Potency, µM (top dose mostly 57.5 µM), usual class: activators; actives 0.19% (n = 320,000); AID 485349; also: nearly all actives have a fitted effect of over 45% in size
#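 hTERT-immortalized A-T patient fibroblasts (F2112), 500 cells/well in OPTI-MEM, 1% FBS, got compounds for 60 min, then NCS for 30 min at 37C. Lysates were then assayed for phospho-KAP-1 by AlphaLISA (anti-pKAP1 donor, anti-KAP1 acceptor beads), 6 hr at 25C.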
# Tb PFK inh-1: T. brucei PFK enzyme inhibition; O15648; T. brucei PFK, ADP-Glo luminescence; Potency, µM (doses to about 57.5 µM), usual class: inhibitors; actives 0.17% (n = 330,000); AID 485367; also: nearly all actives have a fitted effect of over 60% in size
# Target sequence (O15648 whole entry, looked up): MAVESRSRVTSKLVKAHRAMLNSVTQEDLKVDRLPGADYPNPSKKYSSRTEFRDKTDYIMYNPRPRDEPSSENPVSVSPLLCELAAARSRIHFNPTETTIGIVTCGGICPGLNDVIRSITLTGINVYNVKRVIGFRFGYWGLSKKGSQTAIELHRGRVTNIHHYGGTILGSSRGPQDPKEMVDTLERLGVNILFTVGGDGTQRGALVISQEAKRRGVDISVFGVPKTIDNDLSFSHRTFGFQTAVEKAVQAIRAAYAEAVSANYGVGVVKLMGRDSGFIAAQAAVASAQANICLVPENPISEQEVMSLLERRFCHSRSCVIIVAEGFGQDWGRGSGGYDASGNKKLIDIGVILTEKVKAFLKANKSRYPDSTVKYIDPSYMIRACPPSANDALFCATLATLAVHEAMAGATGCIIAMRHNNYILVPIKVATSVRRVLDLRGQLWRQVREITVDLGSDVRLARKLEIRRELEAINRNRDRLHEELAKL
#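 PFK 1.25 nM, F6P 0.5 mM, ATP 0.1 mM, 0.1 M TEA pH 8.0, 5 mM MgCl2, 0.01% Tween20, 0.1% BSA; 45 min RT. ADP-Glo readout. qHTS titration up to 57 uM; curves fitted, compounds curve-classed.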
# IL-2 act: activates IL-2 in a cell-based reporter assay; IL-2 activation reporter assay, cell-based qHTS; stimulated with anti-CD3/CD4/CD28 beads; in transgenic mouse T cells; activation, % (series mostly up to about 46 µM); actives 0.065% (n = 360,000); in the data active = activation above about 50%; inconclusive = mostly about 30% to 49%
#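 Unstimulated transgenic mouse T cells; 60-min compound exposure; bead-based TCR/CD4/CD28 stimulation; 18 h culture, 37 degrees C; dual fluorescence (EGFP, DsRed) plate cytometry.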
# TbPFK ATP: inhibits T. brucei PFK measured by ATP depletion. Potency, µM (series often up to 57.5 µM). shares compounds with Tb PFK inh-1. Tb PFK enzyme, ATP depletion, Kinase-Glo Plus luminescence. actives 47% (n = 1,100). AID 504636; calls by dose curve; also: nearly all actives have a fitted effect of over 60% in size
# Tb PFK inh-2: T. brucei PFK enzyme inhibition, hit validation | actives 41% (n = 1,100) | purified T. brucei PFK, ADP-Glo luminescence, 45 min | shares compounds with Tb PFK inh-1 | AID 504637 | Potency, µM (highest dose often 57.5 µM), hits mostly inhibitors; also: nearly all actives have a fitted effect of over 60% in size
# Numbers stand for hits; i = inactive; ? = inconclusive; nt = no result given; [ ] = another dose, or the depositor's remark. Compounds with a hit are over-represented: about 0.69% of the library has one in this group of screens. Unless noted, calls follow the shape of the dose curve; as a rule, active = well fitted curve in the direction sought with a large enough effect; inconclusive = small, poorly fitted or top-dose-only effect, or another doubt; inactive = no such curve, though single readings can be large; an effect the other way counts as inactive or inconclusive.
SMILES,a7 integrin act,TCR act,PKM2 activator,AT treatment,Tb PFK inh-1,IL-2 act,TbPFK ATP,Tb PFK inh-2
O=C1NC(=O)[C@]2(Cc3ccccc3N3CCN(c4ccccc4)CC32)C(=O)N1Cc1ccccc1 (stereo partly specified),i,i,i,i,i,i,nt,nt
Cc1cc(N(C)C)ccc1[N+](=O)[O-],i,i,i,i,?,i,?,30.1µM
Cc1cnc(-n2c(=S)[nH]c3ccccc3c2=O)s1,?,i,nt,i,i,i,nt,nt
COC(=O)[C@@]1(Sc2ccc(C)cc2)CC(=O)N(P(=O)(OC)OC)[C@@H]1c1ccccc1,nt,nt,nt,nt,nt,i,nt,nt
Cc1c(NC(=O)c2ccc(Cl)c([N+](=O)[O-])c2)cccc1-n1cnnn1,i,i,nt,i,?,i,?,?
Cc1c(C(=O)N2CCC3(CC2)OCCO3)oc2ccc(S(=O)(=O)N3CCOCC3)cc12,i,i,i,i,i,i,nt,nt
O=C1CCC(C(=O)Nc2cccc(S(=O)(=O)Nc3ccccc3F)c2)=NN1,i,i,nt,i,?,i,3.4µM,9.5µM
COC(=O)C1CCN(C(=O)c2cc(-c3ccco3)nc3ccccc23)CC1,i,nt,nt,i,2.69µM,i,?,i
Clc1cccc(CNCCc2ccc3c(c2)OCO3)c1,i,i,nt,i,i,i,nt,nt
O=C(COC(=O)Cc1ccc(Cl)c(Cl)c1)Nc1ccc2[nH]c(=O)[nH]c2c1,i,i,nt,i,21µM,i,?,13µM
CCC(CC)c1nnc(NC(=O)CC(C)c2ccccc2)s1 (stereo unspecified),i,i,i,i,i,i,nt,nt
CCN(CC)P(c1n(C)cc[n+]1C)N(CC)CC,i,i,i,i,i,i,nt,nt
CCN1CCN(C(=O)Cc2ccccc2OC)CC1,i,i,i,i[11.5 µM],i,i,nt,nt
O=S(=O)(Nc1cc(S(=O)(=O)N2CCOCC2)ccc1O)c1ccc2c(c1)OCCCO2,?,i,nt,i,?,i,12µM,15.1µM
NS(=O)(=O)c1ccc(NC(=O)Nc2ccc(C(F)(F)F)cc2)cc1,?,i,i,i,?,i,6.01µM,13.5µM
COc1ccc(-c2nn(-c3ccccc3)cc2C(=O)N2c3ccc(C)cc3C3CN(C)CCC32)cc1 (stereo unspecified),i,i,i,i,i,i,nt,nt
Cc1ccc(-c2csc3n[nH]c(=S)n23)cc1,i,i,i,i,?,i,0.301µM,0.426µM
NC(=O)CNC(=O)C1CCCc2c1[nH]c1ccc(Cl)cc21 (stereo unspecified),i,nt,i,i,6µM,i,2.4µM,3.4µM
CSc1ccc(C(=S)N2CCN(C)CC2)cc1,i,i,i,i,?,i,21µM,?
CC/C(=N/Nc1cccc(Cl)c1)c1cnnc(SC)n1,i,i,i,i,?,i,?,?
O=C(O)[C@@H](c1ccccc1)N1Cc2ccccc2C1=O,i,i,i,i,?,i,?,?
ClCCN(CCCl)c1ccc(C=Cc2ccncn2)cc1,i,i,nt,nt,nt,i,nt,nt
O=C(Cc1ccc(Br)cc1)Nc1ccc(S(=O)(=O)Nc2ncccn2)cc1,i,i,i,i,23.9µM,i,21.3µM,21.3µM
Brc1ccc(CN2C3=NCCCN3c3ccccc32)cc1,i,i,i,i,?,i,27µM,?
CC(C)(C)C(=O)[C@@H]1[C@@H]2C(=O)N(c3ccc4c(c3)OCCO4)C(=O)[C@@H]2C2c3ccccc3C=CN21 (stereo partly specified),i,i,?,i,?,i,i,i
SMILES,a7 integrin act,TCR act,PKM2 activator,AT treatment,Tb PFK inh-1,IL-2 act,TbPFK ATP,Tb PFK inh-2
COc1cc2c(cc1O)[C@H]1Cc3ccc(OC)c(O)c3CN1CC2,nt,nt,nt,nt,nt,nt,i,i
O=C(O)c1cc2ncc(-c3[nH]ncc3[N+](=O)[O-])cn2n1,i,i,i,i,?,i,i,?
c1cc2c(cc1NC1=NCCO1)CCCC2,i,i,nt,nt,nt,i,nt,nt
CN(C)C(Cc1ccccc1)C(=O)c1cccs1 (stereo unspecified),nt,nt,i,i,i,nt,nt,nt
O=C(COC(=O)Cc1c(Cl)cccc1Cl)Nc1ccc2[nH]c(=O)[nH]c2c1,i,nt,nt,i,?,i,?,?
Cc1cc2c(cc1C)NP(=S)(c1ccccc1)N2,i,i,nt,nt,nt,i,nt,nt
CCCC1(CCO)C(=O)NC(=S)NC1=O,i,i,nt,nt,nt,i,nt,nt
COc1ccccc1N1CCN(Cc2ccc(Br)cc2)CC1,i,nt,i,i,i,i,nt,nt
Oc1cc(-n2cccn2)c(O)cc1-n1cccn1,i,i,i,i,19µM,i,?,?
Clc1ccc2scc(CN3CCCCC3)c2c1,i,i,i,i,?,i,?,?
O=C(Cc1ccc(F)cc1)Nc1ccc(S(=O)(=O)N2CCCC2)cc1,i,i,nt,i,16.9µM,i,?,?
O=C(O)CC1S/C(=N/N=C/c2ccc(-c3ccccc3[N+](=O)[O-])o2)NC1=O (stereo unspecified),i,i,i,i,?,i,i,?
O=C(Nc1cccc(C(F)(F)F)c1)Oc1ccccc1N1CCOCC1,?,i,i,i,i,i,nt,nt
O=P(O)(O)CN1CCNCCN(CP(=O)(O)O)CCNCC1,i,i,nt,nt,nt,i,nt,nt
N#Cc1ccc2ccn(CC(=O)NCc3ccccc3)c2c1,i,i,i,i,?,i,?,21.3µM
COCCn1c(C)cc(C(=O)COC(=O)c2cc3c(s2)CCC3)c1C,i,i,i,i,?,i,?,i
C[C@@H]1CN([C@@H](C)CO)C(=O)CCCn2nncc2CO[C@H]1CN(C)C(=O)Oc1ccc2ccccc2c1,i,nt,nt,nt,nt,i,nt,nt
COc1cc(CC(=O)Nc2nc(-c3ccccc3)c(C(C)=O)s2)cc(OC)c1OC,i,i,i,i,?,i,?,?
O=C(Cc1ccc(Cl)c(Cl)c1)Nc1cccc2ncccc12,i,i,i,i,11µM,i,11µM,11µM
S=C(c1ccc(Cl)cc1)N1CCOCC1,i,i,i,i,i,i,nt,nt
c1ccc(CCNCc2cccnc2)cc1,i,i,i,i,i,i,nt,nt
